hcDAF-12 act: H. contortus DAF-12 nuclear receptor activators, primary screen, cell-based, luminescence, HEK293, lit1-tk-luc reporter; activation, % at 6.8 µM; AID 652067, 2013; actives 1.4% (n = 370,000); HEK293 hcDAF-12 lit1-tk-luc reporter; 0% DMSO, 100% Δ7-dafachronic acid;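 active = activation above the mean of all tested compounds plus 3 SD, cut at about 5.5% in these data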;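 note: 100% = response to 3 µM Δ7-dafachronic acid high control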
DAX1 inh-1: DAX1 (NR0B1) inhibitors, primary screen, cell-based, HEK293, Gal4-DAX1, luciferase luminescence. HEK293 Gal4-DAX1 luciferase reporter. Nuclear receptor subfamily 0 group B member 1 (Homo sapiens), P51843. AID 504766, 2011. actives 0.99% (n = 340,000). inhibition, % at 6.75 µM;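 active = inhibition above the mean over all tested compounds plus 3 SD, cut at about 4.2% in these data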;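 note: 0% = DAX1-transfected cells with DMSO and 100% = empty-vector control cells with DMSO; inhibition shows as a rise in luminescence from relieved DAX1 repression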
DAX1 inh-2: DAX1 (NR0B1) inhibitors on StAR promoter, primary screen, cell-based, luminescence, SF-1 (NR5A1), full-length DAX-1; HEK293T StAR-luciferase reporter, SF-1/DAX-1 repression relief; inhibition, % at 6.8 µM; actives 1.1% (n = 370,000); AID 652010, 2013;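 active = inhibition above the mean over all tested compounds plus 3 SD, cut at about 3.6% in these data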;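 note: 0% = DAX-1 cells with DMSO and 100% = cells lacking DAX-1 with DMSO; higher inhibition means more luminescence from relief of DAX-1 repression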
hgDAF12 agonist: H. glycines DAF-12 receptor agonists, primary screen, cell-based, luminescence, HEK293, GAL4 fusion, UAS-luciferase. Nuclear hormone receptor DAF-12 (Heterodera glycines), GAL4 fusion. HEK293 GAL4-hgDAF12 UAS-luciferase reporter, agonist luminescence; normalized to butyrate control. activation, % at 6.8 µM. actives 1.8% (n = 370,000). AID 687014, 2013;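 active = activation above a cutoff set at the mean of all screened compounds plus 3 SD, cut at about 10% in these data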;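 note: 0% = DMSO wells and 100% = sodium butyrate wells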
AHR act: AHR activators, primary screen, cell-based, luminescence, luciferase reporter, human; AHR-responsive luciferase reporter cells; AID 2796, 2010; actives 2.5% (n = 320,000); Aryl hydrocarbon receptor (Homo sapiens), P35869; activation, % at 5 µM; in the data active = activation above about 47%;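 note: 0% = vehicle wells and 100% = reference agonist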
Target sequence (P35869 whole entry, looked up): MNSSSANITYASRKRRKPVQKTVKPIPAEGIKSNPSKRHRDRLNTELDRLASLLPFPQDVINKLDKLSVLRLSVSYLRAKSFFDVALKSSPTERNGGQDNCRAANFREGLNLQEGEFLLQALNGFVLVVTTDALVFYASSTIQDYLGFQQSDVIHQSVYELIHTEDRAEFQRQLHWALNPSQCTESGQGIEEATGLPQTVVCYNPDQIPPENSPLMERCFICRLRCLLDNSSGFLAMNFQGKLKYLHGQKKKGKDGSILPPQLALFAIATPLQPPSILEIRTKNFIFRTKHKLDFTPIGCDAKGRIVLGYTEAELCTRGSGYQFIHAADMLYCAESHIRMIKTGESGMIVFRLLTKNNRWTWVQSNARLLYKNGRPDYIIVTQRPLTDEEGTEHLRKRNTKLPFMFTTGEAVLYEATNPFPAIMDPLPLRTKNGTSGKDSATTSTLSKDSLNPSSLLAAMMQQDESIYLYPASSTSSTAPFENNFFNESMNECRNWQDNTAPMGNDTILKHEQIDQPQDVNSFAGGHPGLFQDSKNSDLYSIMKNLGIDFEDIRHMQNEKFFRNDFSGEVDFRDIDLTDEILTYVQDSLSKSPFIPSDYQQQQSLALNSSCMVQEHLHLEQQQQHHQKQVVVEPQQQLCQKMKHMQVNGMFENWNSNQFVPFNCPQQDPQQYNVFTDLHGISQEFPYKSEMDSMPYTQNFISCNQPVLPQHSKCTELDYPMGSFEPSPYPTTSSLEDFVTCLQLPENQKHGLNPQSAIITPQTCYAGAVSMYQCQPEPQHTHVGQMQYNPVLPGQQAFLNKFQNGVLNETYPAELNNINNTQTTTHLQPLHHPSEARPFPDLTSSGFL
ssDAF12 agonist: S. stercoralis DAF-12 nuclear receptor activators, primary screen, cell-based, luminescence, HEK293, GRIP1 co-expression, lit1-tk-luc | HEK293 ssDAF-12/GRIP1 lit1-tk-luc reporter; % of 3 µM dafachronic acid response | actives 1% (n = 370,000) | AID 652126, 2013 | Nuclear hormone receptor DAF-12 (Strongyloides stercoralis) | activation, % at 6.8 µM;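 active = activation above the mean over all tested compounds plus 3 SD, cut at about 0.9% in these data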;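 note: 0% = DMSO-only wells and 100% = 3 µM delta7-dafachronic acid wells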
* marks the source's active call; other numbers are inactive results; . = not tested or not shown. A selection: hits, their analogues and other compounds. The true share with any hit is near 5.7%.

SMILES	hcDAF-12 act	DAX1 inh-1	DAX1 inh-2	hgDAF12 agonist	AHR act	ssDAF12 agonist
CC1CCc2c(sc(/N=C/N(C)C)c2C#N)C1 (configuration not stated)	1.2	4.7*	-0.1	6.0	11.7	-0.6
Cc1cc(N/N=C/c2ccc(O)cc2O)nc(-c2ccccc2O)n1	.	-3.0	.	.	11.7	.
CN(C)/C=C/C(=O)c1cnc(-c2ccccc2Cl)s1	1.8	1.8	2.5	0.3	56.9*	-0.5
CCn1c(CNc2ccccc2Cl)nnc1SCC(=O)NCc1ccccc1	-1.8	0.2	-0.3	1.1	-2.1	-1.4
Cn1c2ccccc2n2c(=O)c(Cl)c(-c3ccccc3)c(C#N)c12	0.9	0.5	0.2	1.0	58.9*	-0.1
C[C@H](NC(N)=O)C(=O)Nc1ccc(N2CCOCC2)c(S(=O)(=O)Nc2ccc(Cl)cc2)c1	-1.0	0.1	0.3	0.3	2.0	-0.8
CCN(C(=O)CSc1nnc(-c2ccc(F)cc2)c2ccccc12)C1CCS(=O)(=O)C1 (configuration not stated)	-1.0	-2.2	0.5	-1.8	-0.1	-1.4
C=CCOc1cccc(C2/C(=C(/O)c3ccccc3)C(=O)C(=O)N2CCN2CCOCC2)c1 (configuration not stated)	-0.6	0.0	0.7	1.5	5.6	-1.3
NC(=O)c1c(N)[nH]c(C(=O)c2ccccc2)c1-c1cccc2ccccc12	2.2	.	.	2.8	.	1.0*
COC(=O)c1c(C)[nH]c(-c2csc(N)n2)c1C	-0.4	0.1	-1.7	-0.9	15.8	-0.4
O=[N+]([O-])c1ccc(/C([O-])=C(/C(=S)Nc2ccccc2F)[n+]2ccccc2)cc1	1.5	0.0	1.1	2.8	3.4	-1.1
COc1cc(C(=O)C(O)c2ccc(O)c(OC)c2)ccc1O (configuration not stated)	-1.6	-0.3	-0.9	1.2	.	-1.5
O=S(=O)(NCC1(N2CCOCC2)CCCCC1)c1ccc(F)c(F)c1F	-1.5	-0.4	-0.8	0.1	1.5	-1.1
Cc1cc(C)n(CC(C)NC(=O)CCc2nnc(CCc3ccccc3)o2)n1 (configuration not stated)	-0.9	1.9	-0.7	0.9	-0.7	-0.9
Nc1ccccc1C(=O)N=Nc1[nH]c(N)c2ccccc12	0.1	0.3	2.1	4.7	61.2*	-0.6
O=C(NC1CCCCCCC1)c1ccc2c(c1)OCO2	4.5	0.8	3.3	10.3	68.7*	1.1*
NC(=O)NC[C@@H]1CC[C@@H](Cc2ccc(-c3ccccc3)cc2)O1	.	0.1	.	.	.	.
CCOCCCNc1ncnc2c1[nH]c1ccccc12	-1.1	-4.1	-1.8	-1.7	49.7*	-2.3
CCOc1cc(/C=C2/SC(=S)N(Cc3ccccc3)C2=O)ccc1O	6.4*	-0.9	0.0	8.7	-0.8	0.3
O=C(COC(=O)CNC(=O)c1ccc(Cl)c([N+](=O)[O-])c1)NC(=O)c1ccccc1	-0.8	0.3	0.0	0.0	56.9*	-1.1
Cc1cc(NC(=O)c2nn(C)c(C)c2[N+](=O)[O-])no1	-1.7	0.5	-0.2	1.4	0.4	-1.0
C[C@H](CO)N1C[C@H](C)[C@H](CN(C)C(=O)Nc2ccc3c(c2)OCCO3)OCc2cnnn2CCCC1=O	-1.1	1.4	-2.0	-3.9	.	-0.1
Cc1cc(NC(=O)CSc2nc(N)c(NC(=O)c3ccccc3F)c(=O)[nH]2)no1	1.4	0.4	-1.6	-1.4	-0.1	0.9*
CSc1ccccc1NC(=O)C1(C)CCN1C(=O)CCC1CCCC1 (configuration not stated)	-0.6	.	1.2	3.1	.	-1.5
O=[N+]([O-])c1cccc(NC(=S)NCc2ccncc2)c1	0.7	1.9	-0.7	2.3	21.6	-1.0
SMILES	hcDAF-12 act	DAX1 inh-1	DAX1 inh-2	hgDAF12 agonist	AHR act	ssDAF12 agonist
COc1ccc(C)cc1NC(=O)C(OC(=O)Cn1cnc2c1c(=O)n(C)c(=O)n2C)c1ccccc1 (configuration not stated)	-1.2	-1.0	-0.5	-1.1	52.6*	-1.5
COc1ccc(-n2c(N)c(C#N)c3ccc([N+](=O)[O-])cc3c2=O)cc1	3.0	-0.5	1.3	4.7	26.4	-1.3
Nc1ccc2cn[nH]c2c1	4.2	-1.0	0.0	-0.8	48.6*	0.2
CCOC(=O)NNC(=O)C1CCC(C)CC1 (configuration not stated)	-1.9	0.1	-0.8	2.3	-2.2	-0.9
CC(C)(C)c1nnc(NC(=O)CS(=O)(=O)Cc2ccccc2)s1	0.1	-1.5	0.2	-2.0	-0.5	-1.6
CC(=C/C(=O)O)/C=C/c1ccc([N+](=O)[O-])cc1	1.4	-1.1	-0.1	-0.9	2.2	-0.1
Cc1ccc(CNC(=O)C2CC3Cn4c(nc5cc(C)c(C)cc54)C3N2C)o1 (configuration not stated)	-1.1	0.3	0.2	-1.8	2.1	-1.0
C(=NN=C(NN=Cc1cccs1)NN=Cc1cccs1)c1cccs1	0.5	-1.2	-2.7	-3.4	.	-1.1
O=C(/C=C/c1ccc(Br)cc1)NC1CCCCCC1	0.7	2.7	0.0	5.1	2.8	-1.2
Nc1cc(Nc2ccc(Br)cc2)nc(N)n1	0.9	1.8	0.9	4.0	61.9*	-1.9
NC(=O)c1cc(Cc2ccccc2)sc1NC(=O)c1ccco1	2.7	2.1	2.4	12.8*	1.1	-0.3
Nc1nc(N)c(N=O)c(OCC2CCCCC2)n1	0.5	1.8	2.9	12.1*	6.6	-0.4
COc1ccc(CC(=O)OCC(=O)Nc2ccc(C(=O)Nc3ccc(OC)cc3)cc2)cc1	-1.9	4.2*	0.2	-1.0	3.4	-1.5
CCC(=O)Nc1ccc(NC(=S)NC(=O)c2cc3ccccc3o2)cc1	1.0	-0.2	-0.7	1.0	2.9	-0.7
Cc1ccc(S(=O)(=O)Oc2cccc(N3C(=O)C4CC=CCC4C3=O)c2)cc1 (configuration not stated)	-0.5	8.0*	-0.1	0.3	-2.3	-1.8
COc1ccc(C(=O)n2c(N)nc3ccccc32)cc1OC	0.6	3.8	1.1	9.8	27.1	0.2
CCCN1CCN(CCCNC(=O)c2cc3c(=O)n(C)c4ccccc4c3n2C)CC1	0.8	8.4*	1.8	0.4	6.6	-0.7
CC(=O)Nc1ccc(NC(=O)C(C)OC(=O)/C=C/c2cn(-c3ccccc3)nc2-c2cccnc2)cc1 (configuration not stated)	-1.6	-1.4	-0.6	3.3	5.3	-1.0
